Experimental findings from PubChem BioAssay (Tox21) are described below.

Molecules are shown by their SMILES. Where “and” joins values, the source holds several entries; their conditions need not be identical. Identical values can stand only once. Inconclusive results are not listed. Where a call stands in place of a potency, no number is given. More than one record can exist for a structure, and the calls need not agree. Calls of active or inactive are those of the source. The call rests on the fitted dose curve.
Potency means the concentration at half of the fitted maximal effect.

The target of this assay is Thyrotropin receptor (Homo sapiens) (UniProt P16473). In words: qHTS assay to identify small molecule agonists of the thyroid stimulating hormone receptor (TSHR) signaling pathway (AID 1224843). Further: nearly all actives have a fitted effect of over 45% in size. The note with it: TSHR-HEK293 cells, cAMP HTRF, agonist mode, 30 min; series mostly up to 92.4 µM. The text has this: National Center for Advancing Translational Sciences [NCATS]
Sequence of Thyrotropin receptor (Homo sapiens) (P16473 whole entry, looked up): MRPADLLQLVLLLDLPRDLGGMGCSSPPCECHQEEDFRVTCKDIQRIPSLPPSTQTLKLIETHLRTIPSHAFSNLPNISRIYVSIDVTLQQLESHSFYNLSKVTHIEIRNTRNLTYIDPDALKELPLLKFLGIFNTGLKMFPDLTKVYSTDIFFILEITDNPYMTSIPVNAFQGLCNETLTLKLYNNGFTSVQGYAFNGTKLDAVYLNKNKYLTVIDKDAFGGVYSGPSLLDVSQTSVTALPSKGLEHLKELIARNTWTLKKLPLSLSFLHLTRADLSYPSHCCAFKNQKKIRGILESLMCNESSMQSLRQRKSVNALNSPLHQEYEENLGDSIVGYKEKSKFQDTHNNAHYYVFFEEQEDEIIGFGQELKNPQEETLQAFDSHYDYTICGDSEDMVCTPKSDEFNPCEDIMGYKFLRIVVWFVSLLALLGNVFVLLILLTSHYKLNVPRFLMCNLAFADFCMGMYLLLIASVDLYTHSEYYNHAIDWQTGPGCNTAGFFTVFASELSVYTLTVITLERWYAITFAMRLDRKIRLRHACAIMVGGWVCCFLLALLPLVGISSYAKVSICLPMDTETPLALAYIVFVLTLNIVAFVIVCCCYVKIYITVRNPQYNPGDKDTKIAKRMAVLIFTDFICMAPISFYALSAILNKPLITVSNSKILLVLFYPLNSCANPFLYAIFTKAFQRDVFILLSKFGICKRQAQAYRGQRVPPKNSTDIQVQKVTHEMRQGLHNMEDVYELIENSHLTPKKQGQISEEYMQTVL
NIH Chemical Genomics Center [NCGC]
U.S. Environmental Protection Agency [EPA]
National Institutes of Environmental Health Sciences [NIEHS]
National Toxicology Program [NTP]
U.S. Food and Drug Administration [FDA]
TSHR is the receptor for thyrotropin (thyroid stimulating hormone or TSH), a member of the glycoprotein hormone family. TSH is released by the anterior pituitary gland and is the main regulator of thyroid gland growth and development. Upon binding circulating thyrotropin, a G-protein signal cascade activates adenylyl cyclase and […] cAMP concentration is increased. cAMP is a key second messenger involved extensively in cellular signal transduction pathways associated with the majority of G-protein coupled receptors (GPCRs). The activation of these GPCRs by neurotransmitters, lipids, nucleotides, peptides and hormones results in the activation or the inhibition of plasma membrane-bound adenylate cyclase through heterotrimeric G-proteins. A cell-based TSHR assay was used to screen the Tox21 10K library for compounds that can modulate TSHR in agonist mode.
Tox21 Assay Protocol Summary:
TSHR-Hek293 cells were dispensed at 800 cells/4uL/well in 1536-well white plates using a Multidrop dispenser. […] The plates were incubated at room temperature for 30 min. 2.5 ul/well of cAMP-d2 and 2.5ul/well of anti-cAMP-cryptate was added respectively into the assay plates using a Flying Reagent Dispenser. After 1 hr incubation at room temperature, the fluorescence intensity in the plates was measured using an Envision plate reader. Each test compound was measured at 15 concentrations and in triplicates.
For orientation: In qHTS, concentration-response curves come from the screen itself.
Consider `N#Cc1c(Cl)c(Cl)c(Cl)c(C#N)c1Cl`, for which the Potency was 2.68 µM (active) and 3.86 µM (active).
The result for `C[C@]12CC[C@H]3[C@@H](CCC4=CC(=O)CC[C@@H]43)[C@@H]1CC[C@@H]2O` reads “inactive”.
Turning to `CC(C)CON=O`, the Potency entry is “inactive”.
Under `CCOC(=O)c1ccccc1N` stands “inactive”; under `Cc1ccc([N+](=O)[O-])cc1`, “inactive”; under `CC(C)=CC1C(C(=O)OCc2cccc(Oc3ccccc3)c2)C1(C)C` (stereo not given), “inactive”.
The result for `C=CC(=O)OCC(CC)(COC(=O)C=C)COC(=O)C=C` reads 11.2 µM (active) and 15.4 µM (active).
As to `Cc1ccc(N=CN(C)C=Nc2ccc(C)cc2C)c(C)c1`, the Potency result was “inactive”.
Under `[CH3][Sn]([Cl])([Cl])[Cl]` stands “inactive”; under `Clc1ccccc1-c1nnc(-c2ccccc2Cl)nn1`, “inactive”; under `CNC(=S)S`, “inactive”.
The result for `CCCCCCCCCCCCCl` reads “inactive”.
Under `Cn1c(-c2ccccc2)cc(-c2ccccc2)[n+]1C` stands “inactive”; under `CC1CC(=O)O1` (stereo not given), “inactive”; under `C=C(C)C#N`, “inactive”.
`Clc1cccc(Cl)c1`: the Potency entry is “inactive”.
For the molecule `N#Cc1cccnc1`, the Potency result was “inactive”.
For the molecule `CN(C)c1nc(=O)n(C2CCCCC2)c(=O)n1C`, the Potency result was “inactive”.
The result for `CN(C)c1ccccc1` reads “inactive”.
The result for `ClC(Cl)(Cl)c1ccccc1` reads “inactive”; that for `CCCCOCCOC(C)=O`, “inactive”; that for `Clc1ccc(C(Cl)(Cl)Cl)cc1`, “inactive”.
The result for `CC(O)CN(CC(C)O)CC(C)O` (stereo not given) reads “inactive”; that for `CC(C)(c1ccccc1)c1ccc(O)c(C(C)(C)c2ccccc2)c1`, 54.5 µM (active); that for `O=S(=O)(O)C(F)(F)C(F)(F)C(F)(F)C(F)(F)C(F)(F)C(F)(F)C(F)(F)C(F)(F)F`, “inactive”.
As for `O=C1CCCO1`, the Potency entry was “inactive”.
With `C=CC(Cl)CCl` (stereo not given), the Potency entry is “inactive”.
As for `CCN(CC)C(=O)C(C)Oc1cccc2ccccc12` (stereo not given), the Potency result is “inactive and 30.6 µM (active)”.
Take `CCNc1nc(Cl)nc(NC(C)(C)C#N)n1`: the Potency entry was “inactive”.
Turning to `O=C(O)CF`, the Potency result is “inactive”.
The result for `CCOP(=S)(OCC)OP(=S)(OCC)OCC` reads “inactive”; that for `C[N+](C)(C)C`, “inactive”.
`O=C1Nc2ccc(Cl)cc2C(c2ccccc2)=NC1O` (stereo not given): the Potency result is “inactive”.
With `ClCc1ccccn1`, the Potency result was “inactive”.
As to `O=NN1CCOCC1`, the Potency result is “inactive”.
With `ClCC(Cl)CCl`, the Potency result was “inactive”.
Consider `Brc1ccc(Br)cc1`, for which the Potency result was “inactive”.
Take `CC(C)(C#N)N=NC(C)(C)C#N`: the Potency entry was “inactive”.
Under `CCOS(=O)(=O)OCC` stands “inactive”; under `O=[N+]([O-])c1ccc(Nc2ccccc2)cc1`, “inactive”.
